Experimental data taken from ChEMBL document CHEMBL1961873, “Compounds: GSK PKIS; Assays: Nanosyn kinase panel” (2012).

Columns and labels:
[1] = target: Tyrosine-protein kinase CSK (Homo sapiens) (UniProt P41240); settings: at 1 µM;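 further: each value is an averaged inhibition reading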
[2] = target: T1, Discoidin domain-containing receptor 2 (Homo sapiens) (UniProt Q16832); settings: at 0.1 µM
T1 sequence (whole entry): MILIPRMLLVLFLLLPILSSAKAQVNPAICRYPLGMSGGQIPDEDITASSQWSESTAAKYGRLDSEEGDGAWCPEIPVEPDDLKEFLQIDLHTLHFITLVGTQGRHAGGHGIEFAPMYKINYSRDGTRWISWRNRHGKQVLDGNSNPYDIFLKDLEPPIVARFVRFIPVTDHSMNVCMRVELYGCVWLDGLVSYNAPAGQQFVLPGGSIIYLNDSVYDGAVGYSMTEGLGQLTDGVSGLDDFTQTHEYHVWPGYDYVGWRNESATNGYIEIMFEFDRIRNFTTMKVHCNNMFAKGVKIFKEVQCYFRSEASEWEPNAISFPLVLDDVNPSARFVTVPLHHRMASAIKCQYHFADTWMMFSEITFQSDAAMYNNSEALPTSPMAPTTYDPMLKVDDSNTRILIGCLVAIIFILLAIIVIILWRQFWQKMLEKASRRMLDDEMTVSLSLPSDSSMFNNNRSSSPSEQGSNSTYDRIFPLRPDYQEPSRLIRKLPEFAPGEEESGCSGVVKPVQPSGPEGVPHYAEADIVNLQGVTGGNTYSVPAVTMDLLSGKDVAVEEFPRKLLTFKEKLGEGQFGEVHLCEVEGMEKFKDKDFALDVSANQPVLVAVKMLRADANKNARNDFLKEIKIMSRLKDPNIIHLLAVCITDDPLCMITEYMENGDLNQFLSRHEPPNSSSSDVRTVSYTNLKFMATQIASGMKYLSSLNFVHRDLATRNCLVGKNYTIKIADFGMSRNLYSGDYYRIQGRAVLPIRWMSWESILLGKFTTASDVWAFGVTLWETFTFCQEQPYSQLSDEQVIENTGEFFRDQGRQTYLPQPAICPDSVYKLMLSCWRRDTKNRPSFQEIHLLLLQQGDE

[3] = target: T1, Discoidin domain-containing receptor 2 (Homo sapiens); settings: at 1 µM
[4] = target: Epidermal growth factor receptor (Homo sapiens) (UniProt P00533); settings: at 0.1 µM
Chain of Epidermal growth factor receptor (Homo sapiens) (P00533 whole entry): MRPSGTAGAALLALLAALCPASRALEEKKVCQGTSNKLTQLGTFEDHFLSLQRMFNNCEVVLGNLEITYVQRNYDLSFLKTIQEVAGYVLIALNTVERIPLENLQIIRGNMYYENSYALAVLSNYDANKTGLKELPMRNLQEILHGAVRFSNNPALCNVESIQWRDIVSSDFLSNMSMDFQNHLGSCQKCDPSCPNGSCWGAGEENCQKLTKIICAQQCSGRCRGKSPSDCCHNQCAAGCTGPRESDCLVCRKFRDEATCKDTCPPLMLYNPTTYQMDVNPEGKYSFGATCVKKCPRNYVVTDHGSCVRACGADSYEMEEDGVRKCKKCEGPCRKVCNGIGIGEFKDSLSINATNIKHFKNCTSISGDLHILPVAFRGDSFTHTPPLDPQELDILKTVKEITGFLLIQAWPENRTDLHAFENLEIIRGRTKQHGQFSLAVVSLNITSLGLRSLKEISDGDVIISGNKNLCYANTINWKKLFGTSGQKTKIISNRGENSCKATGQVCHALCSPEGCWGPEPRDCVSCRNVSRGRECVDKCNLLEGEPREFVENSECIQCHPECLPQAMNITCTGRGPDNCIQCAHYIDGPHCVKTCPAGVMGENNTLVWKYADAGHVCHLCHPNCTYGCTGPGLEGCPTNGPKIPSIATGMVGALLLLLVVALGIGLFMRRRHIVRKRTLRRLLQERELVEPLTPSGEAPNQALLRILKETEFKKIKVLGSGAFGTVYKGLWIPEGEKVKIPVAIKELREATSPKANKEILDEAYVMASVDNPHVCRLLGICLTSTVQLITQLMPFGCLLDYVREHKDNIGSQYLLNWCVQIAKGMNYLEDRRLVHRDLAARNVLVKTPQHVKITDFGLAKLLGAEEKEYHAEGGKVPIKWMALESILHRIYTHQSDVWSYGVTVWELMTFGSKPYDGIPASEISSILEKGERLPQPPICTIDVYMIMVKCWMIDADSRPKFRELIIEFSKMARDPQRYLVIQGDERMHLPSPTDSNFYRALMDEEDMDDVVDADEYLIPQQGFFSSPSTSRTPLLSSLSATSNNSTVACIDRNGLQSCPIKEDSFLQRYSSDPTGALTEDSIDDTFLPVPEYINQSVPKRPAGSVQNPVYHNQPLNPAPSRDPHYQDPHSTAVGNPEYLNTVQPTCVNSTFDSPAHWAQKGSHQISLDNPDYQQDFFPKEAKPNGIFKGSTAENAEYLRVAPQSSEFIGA

[5] = target: Epidermal growth factor receptor (Homo sapiens) (UniProt P00533); settings: at 1 µM
[6] = tested on: Epidermal growth factor receptor (Homo sapiens), P00533 [L858R]; settings: at 0.1 µM
Chain of Epidermal growth factor receptor (Homo sapiens), P00533 [L858R] (P00533 whole entry L858R): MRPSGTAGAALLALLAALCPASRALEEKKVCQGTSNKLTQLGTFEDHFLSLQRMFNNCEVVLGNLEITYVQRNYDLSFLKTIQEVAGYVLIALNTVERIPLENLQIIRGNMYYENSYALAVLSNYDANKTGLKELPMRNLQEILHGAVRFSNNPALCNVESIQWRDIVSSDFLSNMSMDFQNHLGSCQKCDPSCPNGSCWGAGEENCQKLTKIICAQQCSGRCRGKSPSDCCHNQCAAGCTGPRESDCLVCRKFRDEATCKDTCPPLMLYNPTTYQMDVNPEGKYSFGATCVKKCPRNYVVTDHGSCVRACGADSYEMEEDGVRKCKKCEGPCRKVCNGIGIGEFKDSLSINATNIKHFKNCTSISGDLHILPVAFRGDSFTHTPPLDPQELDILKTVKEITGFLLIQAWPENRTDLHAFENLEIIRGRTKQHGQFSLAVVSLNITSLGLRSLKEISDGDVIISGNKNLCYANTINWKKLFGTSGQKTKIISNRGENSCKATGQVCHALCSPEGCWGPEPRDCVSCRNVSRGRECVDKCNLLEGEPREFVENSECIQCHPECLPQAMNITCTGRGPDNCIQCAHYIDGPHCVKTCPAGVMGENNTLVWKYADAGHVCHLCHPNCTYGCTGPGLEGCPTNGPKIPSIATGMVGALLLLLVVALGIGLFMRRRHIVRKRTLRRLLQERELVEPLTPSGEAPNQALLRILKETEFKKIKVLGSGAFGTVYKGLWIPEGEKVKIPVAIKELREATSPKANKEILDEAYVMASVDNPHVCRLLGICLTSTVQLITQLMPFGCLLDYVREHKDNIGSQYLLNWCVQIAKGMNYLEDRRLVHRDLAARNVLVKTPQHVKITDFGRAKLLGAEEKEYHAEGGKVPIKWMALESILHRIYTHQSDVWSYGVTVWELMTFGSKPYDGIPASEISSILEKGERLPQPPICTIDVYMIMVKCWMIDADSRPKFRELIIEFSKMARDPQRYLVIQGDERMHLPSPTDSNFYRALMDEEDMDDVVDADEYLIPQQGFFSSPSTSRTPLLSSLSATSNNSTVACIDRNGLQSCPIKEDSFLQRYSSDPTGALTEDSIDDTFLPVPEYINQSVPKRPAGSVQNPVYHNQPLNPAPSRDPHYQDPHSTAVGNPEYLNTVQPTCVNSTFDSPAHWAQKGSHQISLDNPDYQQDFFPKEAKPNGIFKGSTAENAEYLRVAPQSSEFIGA

[7] = tested on: Epidermal growth factor receptor (Homo sapiens), P00533 [L858R]; settings: at 1 µM
[8] = tested on: Epidermal growth factor receptor (Homo sapiens), P00533 [L861Q]; settings: at 0.1 µM
Chain of Epidermal growth factor receptor (Homo sapiens), P00533 [L861Q] (P00533 whole entry L861Q): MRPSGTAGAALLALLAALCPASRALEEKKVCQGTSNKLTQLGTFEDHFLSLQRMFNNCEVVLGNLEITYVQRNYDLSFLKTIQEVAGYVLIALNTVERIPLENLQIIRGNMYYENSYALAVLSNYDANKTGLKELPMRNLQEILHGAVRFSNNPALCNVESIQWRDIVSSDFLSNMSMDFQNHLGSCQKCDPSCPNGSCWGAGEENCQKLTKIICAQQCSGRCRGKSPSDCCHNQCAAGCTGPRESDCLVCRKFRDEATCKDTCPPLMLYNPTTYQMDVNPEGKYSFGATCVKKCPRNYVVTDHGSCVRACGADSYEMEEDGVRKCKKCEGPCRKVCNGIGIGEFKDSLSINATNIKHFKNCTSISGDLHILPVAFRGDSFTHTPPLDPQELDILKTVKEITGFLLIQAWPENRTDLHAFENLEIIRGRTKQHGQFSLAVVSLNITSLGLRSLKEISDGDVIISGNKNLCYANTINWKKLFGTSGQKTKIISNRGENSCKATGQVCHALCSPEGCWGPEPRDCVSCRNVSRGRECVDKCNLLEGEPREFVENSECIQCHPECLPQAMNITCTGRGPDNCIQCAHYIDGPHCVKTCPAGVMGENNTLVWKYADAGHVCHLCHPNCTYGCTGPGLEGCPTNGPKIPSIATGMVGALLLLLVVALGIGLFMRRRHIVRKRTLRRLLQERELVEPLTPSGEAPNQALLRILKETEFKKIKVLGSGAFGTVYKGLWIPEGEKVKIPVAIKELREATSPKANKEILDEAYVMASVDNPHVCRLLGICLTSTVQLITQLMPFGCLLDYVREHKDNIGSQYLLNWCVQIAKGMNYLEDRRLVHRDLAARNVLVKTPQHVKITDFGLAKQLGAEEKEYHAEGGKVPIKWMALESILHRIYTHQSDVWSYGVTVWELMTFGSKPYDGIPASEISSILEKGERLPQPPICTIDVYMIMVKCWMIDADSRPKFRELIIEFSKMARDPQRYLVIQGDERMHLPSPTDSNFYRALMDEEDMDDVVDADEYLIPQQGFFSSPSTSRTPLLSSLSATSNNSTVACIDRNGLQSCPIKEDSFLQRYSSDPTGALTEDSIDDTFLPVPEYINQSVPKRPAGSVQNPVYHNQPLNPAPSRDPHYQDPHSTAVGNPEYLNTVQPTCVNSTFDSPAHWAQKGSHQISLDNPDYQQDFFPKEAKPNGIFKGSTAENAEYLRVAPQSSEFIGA

[9] = tested on: Epidermal growth factor receptor (Homo sapiens), P00533 [L861Q]; settings: at 1 µM
[10] = tested on: Epidermal growth factor receptor (Homo sapiens), P00533 [T790M]; settings: at 0.1 µM
Chain of Epidermal growth factor receptor (Homo sapiens), P00533 [T790M] (P00533 whole entry T790M): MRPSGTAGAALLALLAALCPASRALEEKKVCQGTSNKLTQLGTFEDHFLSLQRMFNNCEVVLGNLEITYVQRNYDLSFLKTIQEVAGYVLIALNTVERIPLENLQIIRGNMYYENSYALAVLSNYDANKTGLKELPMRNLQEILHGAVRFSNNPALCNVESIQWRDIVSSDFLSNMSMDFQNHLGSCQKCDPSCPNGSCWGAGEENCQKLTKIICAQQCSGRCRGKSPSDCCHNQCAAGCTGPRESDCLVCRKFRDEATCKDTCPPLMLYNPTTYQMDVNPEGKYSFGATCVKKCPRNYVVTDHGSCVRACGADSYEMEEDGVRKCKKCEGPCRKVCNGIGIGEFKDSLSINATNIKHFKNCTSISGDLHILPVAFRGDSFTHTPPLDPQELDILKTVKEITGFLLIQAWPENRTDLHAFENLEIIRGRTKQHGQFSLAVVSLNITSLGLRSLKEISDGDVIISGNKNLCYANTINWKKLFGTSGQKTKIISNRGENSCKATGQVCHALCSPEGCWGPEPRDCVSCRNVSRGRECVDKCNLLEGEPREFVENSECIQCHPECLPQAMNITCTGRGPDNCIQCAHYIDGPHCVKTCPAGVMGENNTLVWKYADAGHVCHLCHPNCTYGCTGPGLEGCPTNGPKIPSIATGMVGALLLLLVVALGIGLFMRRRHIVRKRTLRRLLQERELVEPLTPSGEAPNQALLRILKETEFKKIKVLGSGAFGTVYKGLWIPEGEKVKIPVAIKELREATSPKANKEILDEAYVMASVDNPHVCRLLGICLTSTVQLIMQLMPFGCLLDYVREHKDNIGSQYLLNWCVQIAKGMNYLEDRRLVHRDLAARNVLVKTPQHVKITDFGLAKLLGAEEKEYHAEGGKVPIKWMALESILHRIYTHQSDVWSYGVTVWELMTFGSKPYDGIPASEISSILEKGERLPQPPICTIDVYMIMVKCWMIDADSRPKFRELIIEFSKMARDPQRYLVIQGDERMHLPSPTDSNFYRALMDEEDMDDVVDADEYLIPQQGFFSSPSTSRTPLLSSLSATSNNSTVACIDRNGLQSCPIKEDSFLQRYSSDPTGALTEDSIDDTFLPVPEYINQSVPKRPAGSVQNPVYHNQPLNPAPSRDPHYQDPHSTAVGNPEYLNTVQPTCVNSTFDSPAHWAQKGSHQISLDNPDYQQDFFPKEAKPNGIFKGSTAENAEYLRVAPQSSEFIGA

| Compound | inhibition [1] | inhibition [2] | inhibition [3] | inhibition [4] | inhibition [5] | inhibition [6] | inhibition [7] | inhibition [8] | inhibition [9] | inhibition [10] |
| --- | --- | --- | --- | --- | --- | --- | --- | --- | --- | --- |
| COc1ccc(CNC(=O)c2ccc(-c3cc(-c4nnc(C)o4)ccc3C)cc2)cc1 | 6.32% | 4.36% | 4.67% | 2.84% | 4.15% | 0.12% | 8.38% | 1.79% | 7.03% | 1.31% |
| COc1cccc(-n2ncc3c(N/N=C/c4ccc(F)cc4)ncnc32)c1 | 11.4% | 1.69% | 4.36% | 0.53% | 7.92% | 11.6% | 34.9% | 5.16% | 12% | 1.96% |
| Fc1ccc(-c2cc(-c3c[nH]nc3-c3ccccn3)ccn2)cc1 | 6.45% | 1.07% | 1.14% | 0.04% | 1.67% | 3.93% | 8.78% | 4% | 7.94% | 3.06% |
| CCn1c(-c2nonc2N)nc2c(C#CC(C)(C)O)ncc(OC3CCNCC3)c21 | 1.26% | 0.94% | 1.03% | 1.89% | 3.18% | -0.6% | 2.18% | -0.91% | -0.16% | -0.25% |
| O=S(=O)(CCNCc1ccc(-c2ccc3ncnc(Nc4ccc(OCc5cccc(F)c5)c(Cl)c4)c3c2)o1)c1ccccc1 | 6.6% | 5.04% | 6.18% | 65.3% | 83.3% | 32.6% | 79.5% | 39.2% | 78.2% | 2.92% |
| COC(=O)Nc1nc2ccc(S(=O)(=O)c3ccc(NC(=O)Nc4cc(C(F)(F)F)ccc4F)cc3)cc2[nH]1 | -1.83% | 10.3% | 62.7% | 0.69% | 7.04% | -0.69% | 1.58% | 0.81% | 2.11% | 2.47% |
| Nc1nc(-c2ccc(F)cc2)c(-c2ccc3ncccc3n2)s1 | 5.38% | 0.01% | -5.99% | 2.98% | 21.7% | 13.1% | 60.5% | 6.11% | 22.4% | 1.84% |
| CCn1c(-c2nonc2N)nc2ccccc21 | -0.41% | 1.73% | 2.19% | 2.08% | 1.93% | 3.02% | 0.86% | 1.96% | 0.53% | -0.1% |
| Fc1ccc(-c2nn3ncccc3c2-c2ccnc(Nc3ccc4c(c3)OCCO4)n2)cc1 | 12.4% | 37.2% | 82.5% | 59.5% | 82.1% | 88.3% | 98.4% | 63.6% | 89.5% | 15.3% |
| N#Cc1c(NC(=O)c2ccc(F)cc2)sc2c1CCCC2 | 0.65% | 0.36% | -0.2% | 0.63% | 1.78% | 0.66% | 2.49% | -0.06% | -1.78% | -0.49% |
| COc1ccc2[nH]c3c4[nH]c5ccc(OC)cc5c4c4c(c3c2c1)C(=O)NC4=O | 9.75% | 2.8% | 16.8% | 2.87% | 23.3% | 18.2% | 64.8% | 7.22% | 21.2% | 3.67% |
| Cc1cccc2c1NC(=O)/C2=N\Nc1ccc(S(N)(=O)=O)cc1 | 4.79% | 1.44% | 1.81% | 5.97% | 9.39% | 3.74% | 5.52% | 1.86% | 0.73% | -0.7% |
| COc1cc(Nc2nccc(Nc3ccc4c(C)n[nH]c4c3)n2)cc(OC)c1OC | 67.9% | 9.87% | 43.1% | 8% | 22.2% | 3.36% | 29.9% | 2.9% | 15.6% | 1.4% |
| CCN1CCC(CC(=O)Nc2n[nH]c3nnc(-c4cccc(F)c4F)cc23)CC1 | 4.47% | 1.59% | 1.68% | -0.65% | 2.31% | -0.92% | 3.4% | 0.65% | -0.91% | -0.06% |
| COc1ccc(-c2cc(-c3c[nH]nc3-c3ccccn3)ccn2)cc1 | 10.3% | 2.09% | 3.66% | 1.65% | 6.06% | 1.51% | 8.95% | 4.61% | 4.33% | 2.05% |
| Fc1ccc(-c2nn3ccccc3c2-c2ccncc2)cc1 | 2.22% | 1.72% | 5.54% |  |  |  |  |  |  |  |
| COc1cc(/C=N/Nc2ncnc3[nH]ncc23)ccc1O | 24.9% | 1.42% | 2.31% | 2.77% | 8.71% | 4.32% | 7.89% | 2.91% | 4.72% | 1.39% |

| Compound | inhibition [1] | inhibition [2] | inhibition [3] | inhibition [4] | inhibition [5] | inhibition [6] | inhibition [7] | inhibition [8] | inhibition [9] | inhibition [10] |
| --- | --- | --- | --- | --- | --- | --- | --- | --- | --- | --- |
| CCc1nn2ncccc2c1-c1ccnc(NC2CC2)n1 | 1.97% | 1.02% | 1.6% | 2.78% | 4.33% | 1.84% | 0.95% | 1.81% | 2.47% | 1.44% |
| COC(=O)Nc1nc2ccc(Oc3ccc(NC(=O)Nc4cccc(Cl)c4)cc3)cc2[nH]1 | 5.95% | 84.2% | 85.2% | 3.42% | 7.64% | -0.65% | 2.43% | -0.21% | -0.8% | -1.18% |
| Cc1cccc(Nc2ncc(-c3ccccc3)o2)c1 | 0.89% | 0.22% | 0.44% | 2.11% | 2.82% | 0.79% | 2.98% | -0.45% | 1.8% | 0.73% |
| CC(C)COC(=O)c1ccc2c(c1)/C(=C/Nc1ccc(S(N)(=O)=O)cc1)C(=O)N2 | -1.85% | -1.05% | 2.05% | 1.64% | 4.58% | -0.29% | 0.49% | -1.62% | -0.46% | -1.76% |
| COc1cc2ncn(-c3cc(OCc4ccccc4C(F)(F)F)c(C(=O)N(C)C)s3)c2cc1OC | 0.02% | 0.21% | -0.91% | 0.21% | 0.03% | -1.55% | -0.64% | -1.32% | -1.92% | -1.33% |
| Cc1ccc(O)cc1Nc1ccnc2cc(-c3ccccn3)ccc12 | 57.1% | 20.3% | 74% | 57.7% | 91.9% | 88.8% | 97.8% | 59.8% | 91.9% | 5.49% |
| CC(=O)NCc1cccc(C#Cc2cncnc2Nc2ccc(OCc3cccc(F)c3)c(Cl)c2)c1 | -2.55% | 1.32% | 1.46% | 61.2% | 75.8% | 10.4% | 54.2% | 24% | 42.1% | -1.44% |
| CNC(=O)c1cncc(/C=C/c2ccccc2Cl)c1 | 6% | -0.31% | 6.62% | 2.35% | 6.18% | 1.57% | 10.9% | 1.06% | 7.25% | -0.23% |
| Nc1ncc(-c2cccc(S(N)(=O)=O)c2)c2scc(-c3ccc(F)c(Cl)c3)c12 | 73.3% | 2.61% | 11.2% | 0.5% | 14.2% | 5.06% | 23.1% | 5.17% | 10.2% | 3.18% |
| CC(=O)Nc1cccc(C#Cc2cncnc2Nc2ccc(OCc3cccc(F)c3)c(Cl)c2)c1 | -1.85% | 4.51% | 7.91% |  |  |  |  |  |  |  |
| N#Cc1c(NC(=O)CN2CCOCC2)sc2c1CCCC2 | 3.68% | 2.2% | 2.97% | 0.55% | -0.79% | 3.01% | 4.14% | 3.34% | 3.29% | 3.11% |
| COc1ccc2c(-c3ccnc(Nc4cccc(OC(F)(F)F)c4)n3)cnn2n1 | 12.2% | 1.53% | 3.16% | 1.3% | 2.97% | 4.17% | 5.43% | 2.8% | 4.76% | 2.35% |
| CCN(CC)S(=O)(=O)c1ccc(OC)c(Nc2ncc(-c3ccccc3)o2)c1 | 5.35% | 7.09% | 17.5% | 3.51% | 3.96% | 4.33% | 11.6% | 3.42% | 2.22% | 1.36% |
| CCCN1CCC(c2ccc(Nc3nc(Nc4cc(F)ccc4C(N)=O)c4cc[nH]c4n3)c(OC)c2)CC1 | 6.03% | 0.6% | 3.39% | 8.69% | 40.3% | 5.44% | 46.4% | 6.31% | 28.4% | 30.4% |
| CS(=O)(=O)CCNCc1coc(-c2ccc3ncnc(Nc4ccc(OCc5ccccc5)cc4)c3c2)c1 | 5.24% | 1.75% | 1.8% | 80.3% | 92.2% | 30.6% | 82.5% | 39.1% | 76% | 2.61% |
| NC(=O)c1sc(-n2cnc3ccc(C(F)(F)F)cc32)cc1OCc1ccccc1Br | 4.85% | 1.6% | 0.21% | 0% | -1.55% | 1.72% | 4.51% | 4.73% | 1.73% | 2.11% |
| CCn1cc(-c2ccnc3[nH]ccc23)c(-c2cccc(NC(=O)Nc3ccc(OCc4ccccc4)cc3)c2)n1 | 2.9% | 2.59% | 21% | -1.36% | 2.86% | -3.83% | -3.23% | -1.65% | 2.37% | -1.87% |
